# Measurements published in article PMC8384837, “Expanding the binding specificity for RNA recognition by a PUF domain”.
# Legend:
# Experiment in all cases: yeast three-hybrid, YBZ-1, SC-Leu-His + 0.5 mM 3-AT, 4 days
# Conditions in all cases: tags: N-Gal4 AD-HA kept; label: inside an RPR1-promoter hybrid RNA with tandem MS2 sites; ssRNA
# [1] = target: PUM1 PUF domain R8-PHR (Homo sapiens, UniProt Q14671 828-1176, N1122P;Y1123H;Q1126R)
# Outline: (§1)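 Pumilio-1 PUF domain libraries, randomized (NNK) at the three base-contacting residues of each repeat, were co-expressed with matching RNA elements from a centromeric plasmid in strain YBZ-1 (LexA–MS2 coat fusion, HIS3 reporter). Transformants were plated on SC-Leu (input) and SC-Leu-His + 0.5 mM 3-AT (selection) for four days, and repeat regions were PCR-amplified and Illumina-sequenced. The interaction score is the log2 change in variant frequency from input to selection, with pseudocount 1 where absent.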
# [2] = target: PUM1 PUF domain R3-GPY (Homo sapiens, UniProt Q14671 828-1176, C935G;R936P;Q939Y)
# Outline: as §1
# [3] = target: PUM1 PUF domain R4-NPN (Homo sapiens, UniProt Q14671 828-1176, H972P;Q975N)
# Outline: as §1
# [4] = target: PUM1 PUF domain R5-GNN (Homo sapiens, UniProt Q14671 828-1176, C1007G;R1008N;Q1011N)
# Outline: as §1
# [5] = target: PUM1 PUF domain R5-KAM (Homo sapiens, UniProt Q14671 828-1176, C1007K;R1008A;Q1011M)
# Outline: as §1
# [6] = target: PUM1 PUF domain R7-MSR (Homo sapiens, UniProt Q14671 828-1176, S1079M;N1080S;E1083R)
# Outline: as §1
# [7] = target: PUM1 PUF domain R7-RIR (Homo sapiens, UniProt Q14671 828-1176, S1079R;N1080I;E1083R)
# Outline: as §1
# [8] = target: PUM1 PUF domain R3-MCV (Homo sapiens, UniProt Q14671 828-1176, C935M;R936C;Q939V)
# Outline: as §1
# [9] = target: PUM1 PUF domain R3-SKL (Homo sapiens, UniProt Q14671 828-1176, C935S;R936K;Q939L)
# Outline: as §1
# [10] = target: PUM1 PUF domain R3-VRK (Homo sapiens, UniProt Q14671 828-1176, C935V;Q939K)
# Outline: as §1
sequence,measurement,setting,value
GGCUAGAACUAGUGGAUCCCCCGGCGCCCGGCGGCUCGAGCCCGGGUAAGUGUAAAUAGUCUGCAUGCCGCCGGGCGCCAUGCCUGCAGGUCGACUCUAGAAAACAUG,binding signal,[1],4.34 log2 enrichment (interaction score)
same,binding signal,[2],6.77 log2 enrichment (interaction score)
GGCUAGAACUAGUGGAUCCCCCGGCGCCCGGCGGCUCGAGCCCGGGUAAGUGUAUAUAGUCUGCAUGCCGCCGGGCGCCAUGCCUGCAGGUCGACUCUAGAAAACAUG,binding signal,[3],3.56 log2 enrichment (interaction score)
GGCUAGAACUAGUGGAUCCCCCGGCGCCCGGCGGCUCGAGCCCGGGUAAGUGUUAAUAGUCUGCAUGCCGCCGGGCGCCAUGCCUGCAGGUCGACUCUAGAAAACAUG,binding signal,[4],3.44 log2 enrichment (interaction score)
GGCUAGAACUAGUGGAUCCCCCGGCGCCCGGCGGCUCGAGCCCGGGUAAGUGUCAAUAGUCUGCAUGCCGCCGGGCGCCAUGCCUGCAGGUCGACUCUAGAAAACAUG,binding signal,[5],3.82 log2 enrichment (interaction score)
GGCUAGAACUAGUGGAUCCCCCGGCGCCCGGCGGCUCGAGCCCGGGUAAGCGUAAAUAGUCUGCAUGCCGCCGGGCGCCAUGCCUGCAGGUCGACUCUAGAAAACAUG,binding signal,[1],4.58 log2 enrichment (interaction score)
GGCUAGAACUAGUGGAUCCCCCGGCGCCCGGCGGCUCGAGCCCGGGUAAGUUUAAAUAGUCUGCAUGCCGCCGGGCGCCAUGCCUGCAGGUCGACUCUAGAAAACAUG,binding signal,[6],3.5 log2 enrichment (interaction score)
same,binding signal,[7],3.4 log2 enrichment (interaction score)
GGCUAGAACUAGUGGAUCCCCCGGCGCCCGGCGGCUCGAGCCCGGGUAAGUGUAAGUAGUCUGCAUGCCGCCGGGCGCCAUGCCUGCAGGUCGACUCUAGAAAACAUG,binding signal,[8],2.64 log2 enrichment (interaction score)
GGCUAGAACUAGUGGAUCCCCCGGCGCCCGGCGGCUCGAGCCCGGGUAAGUGUAAUUAGUCUGCAUGCCGCCGGGCGCCAUGCCUGCAGGUCGACUCUAGAAAACAUG,binding signal,[9],2.84 log2 enrichment (interaction score)
same,binding signal,[10],3.28 log2 enrichment (interaction score)
same,binding signal,[8],1.41 log2 enrichment (interaction score)
